Bioassay records (PubChem BioAssay)
KAT2A inh = GCN5L2 (KAT2A) acetyltransferase inhibition | AID 504327 | actives 0.21% (n = 390,000) | Potency, µM (doses to about 58.9 µM), usual class: inhibitors | GCN5L2 HAT assay, ThioGlo1 CoA-SH fluorescence | Q92830
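GCN5L2 (20 nM) in 50mM HEPES pH 7.5, 0.1mM EDTA, 0.01% Tween-20 preincubated 15 min with compounds at room temperature. Reaction started with H3(1-25) 75uM, acetyl-CoA 70uM, ThioGlo1 50uM; CoA-thiol fluorescence (Ex340/Em540) read at 0 and 20 min.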
TDP1 cell CPT = growth inhibition of DT40 Tdp1-/-;hTDP1 cells with camptothecin (screen for TDP1 inhibitors); actives 12% (n = 420,000); chicken DT40 Tdp1-/-;hTDP1 cells + 20 nM CPT, ATP luminescence, 48 h; Potency, µM (doses to about 46.2 µM), hits mostly inhibitors; note: nearly all actives have a fitted effect of over 55% in size
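Chicken DT40 Tdp1-/- cells complemented with human TDP1, 400 cells/well, exposed to compounds plus 20 nM camptothecin for at least 48 h at 37 C; viability read as ATP content by CellTiter-Glo luminescence.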
TDP1 inh = blocks human tyrosyl-DNA phosphodiesterase 1; Q9NUW8; recombinant TDP1, AlphaScreen DNA substrate cleavage; Potency, µM (doses to about 130 µM), actives largely listed as inhibitors; actives 0.28% (n = 350,000); AID 485290; note: nearly all actives have a fitted effect of over 40% in size
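Recombinant human Tdp1 (E. coli-expressed, 1 nM final) preincubated with compounds 15 min at room temperature, then 5'-biotin/3'-phosphotyrosine-FITC DNA substrate (15 nM final) added for 5 min. AlphaScreen beads (10 ug/ml final) added 10 min; cleavage lowers signal.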
VDR inh = inhibitors of human vitamin D receptor; P11473; VDR-SRC2-3 peptide fluorescence polarization, 2 h; Potency, µM, actives largely listed as inhibitors; actives 0.93% (n = 400,000)
Target sequence (P11473 whole entry, looked up): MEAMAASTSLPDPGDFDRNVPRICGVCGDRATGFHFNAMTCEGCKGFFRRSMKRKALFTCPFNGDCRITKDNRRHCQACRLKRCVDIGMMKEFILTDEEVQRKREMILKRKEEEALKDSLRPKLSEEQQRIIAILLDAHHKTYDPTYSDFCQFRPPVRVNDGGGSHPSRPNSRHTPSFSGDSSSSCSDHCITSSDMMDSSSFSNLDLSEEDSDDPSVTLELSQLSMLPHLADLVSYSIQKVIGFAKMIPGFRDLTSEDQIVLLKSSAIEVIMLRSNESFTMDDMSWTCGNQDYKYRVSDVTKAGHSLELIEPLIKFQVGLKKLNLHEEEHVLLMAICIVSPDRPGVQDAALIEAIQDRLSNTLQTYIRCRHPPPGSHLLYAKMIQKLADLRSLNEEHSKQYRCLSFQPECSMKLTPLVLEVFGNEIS
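FP read-out; VDR + SRC2-3 coactivator peptide; 23 nl compound by pintool; 2 h RT incubation; reagents held at 4 deg C, protected from light.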
TDP1 cell noCPT = qHTS for Inhibitors of human tyrosyl-DNA phosphodiesterase 1 (TDP1): qHTS in cells in absence of CPT | DT40 Tdp1-/- hTDP1 cells, no CPT, ATP luminescence, 48 h | Potency, µM (doses to about 46.2 µM), actives largely listed as inhibitors | actives 15% (n = 420,000) | AID 686978, 2013; note: nearly all actives have a fitted effect of over 55% in size
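Compound effects on proliferation are scored in DT40 Tdp1-/-;hTDP1 cells in the absence of CPT. ATP levels (CellTiter-Glo luminescence) are recorded after a ≥48 hr, 37 °C incubation.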
PLK1 PBD block = inhibitors of human PLK1 polo-box domain binding; Plk1 PBD binding of FITC phosphopeptide, fluorescence polarization; P53350; actives 2.8% (n = 360,000); Potency, µM, actives largely listed as inhibitors; AID 720504; note: series mostly up to about 57 µM; nearly all actives have a fitted effect of over 65% in size
A number is an active result. Shown are actives, neighbours in structure and some others; about 18% of the full set was active somewhere. Calls come from the whole dose curve; as a rule, active = well fitted curve in the direction sought with a large enough effect; inconclusive = small, poorly fitted or top-dose-only effect, or another doubt; inactive = no such curve, though single readings can be large; an effect the other way counts as inactive or inconclusive.

OCC[C@@H]1C[C@H](O)[C@@H](O)[C@]2(CCCO2)O1 was read as TDP1 cell CPT inactive, VDR inh inactive, TDP1 cell noCPT inactive and PLK1 PBD block inactive.
CCCCCCCCN1C(=O)[C@H](CC(=O)NCC2CCCCC2)C[C@@]2(C(=O)OCC)CCC=C12 was read as TDP1 cell CPT 16µM, TDP1 cell noCPT 18µM and PLK1 PBD block inactive.
Cc1cccc(NC(=O)Cn2c(O)c(N=NC(N)=S)c3ccccc32)c1 was read as KAT2A inh inactive, TDP1 cell CPT 23µM, VDR inh inactive, TDP1 cell noCPT 15µM and PLK1 PBD block inconclusive.
Screening O=C(Nc1ccc2nc(-c3ccco3)[nH]c2c1)c1cccs1 returned KAT2A inh inactive, TDP1 cell CPT 20.6µM, TDP1 inh inactive, VDR inh inactive, TDP1 cell noCPT inconclusive and PLK1 PBD block inactive.
`COc1cccc(Cn2cnc(-c3ccccc3OC)c2C2CC2)c1` gave TDP1 cell CPT inconclusive, TDP1 cell noCPT 21µM and PLK1 PBD block inactive.
Cc1nc(N/N=C/c2cccc([N+](=O)[O-])c2)cc(N2CCCCC2)n1 was read as TDP1 cell CPT inconclusive, TDP1 cell noCPT 13µM and PLK1 PBD block inactive.
Screening O=C(Cn1cc(SCc2ccccc2F)c2ccccc21)N1CCCCCC1 returned KAT2A inh inactive, TDP1 cell CPT 23µM, TDP1 inh inactive, VDR inh inactive and TDP1 cell noCPT inconclusive.
CC(CC(=O)Nc1ccc2c(c1)OCCO2)c1ccccc1 (stereo not given) was read as KAT2A inh inactive, TDP1 cell CPT inconclusive, TDP1 inh inactive, VDR inh inactive, TDP1 cell noCPT inactive and PLK1 PBD block inactive.
Screening O=C(CN1C(=O)/C(=C/c2cccc(Br)c2)SC1=S)NC1=NCCS1 returned KAT2A inh inactive, TDP1 cell CPT inactive, TDP1 inh inactive, VDR inh inactive, TDP1 cell noCPT inactive and PLK1 PBD block inactive.
Screening CCCOc1ccc(CNC(=O)C(C)n2nc(C)n3c(cc4occc43)c2=O)cc1 (stereo not given) returned KAT2A inh inactive, TDP1 cell CPT inactive, TDP1 inh inactive, VDR inh inactive and TDP1 cell noCPT inactive.
O=C(N/N=C1\C(=O)c2cccc3cccc1c23)c1ccc(O)cc1 was read as KAT2A inh inactive, TDP1 cell CPT inconclusive, TDP1 inh inactive, VDR inh inactive, TDP1 cell noCPT inconclusive and PLK1 PBD block inactive.
Screening Cc1ccccc1CS(=O)(=O)c1cn(CC(=O)N2CCC(C)CC2)c2ccccc12 returned KAT2A inh inactive, TDP1 cell CPT inactive, TDP1 inh inactive, VDR inh inactive, TDP1 cell noCPT 13µM and PLK1 PBD block inactive.
Screening N=C1SCC(=O)N1c1ccccc1Cl returned KAT2A inh inactive, TDP1 cell CPT inactive, VDR inh inactive, TDP1 cell noCPT inactive and PLK1 PBD block inactive.
For CC(C)C(NC(=O)c1ccc(F)cc1)C(=O)NCC1CCCO1 (stereo not given) the results were KAT2A inh inactive, TDP1 cell CPT inactive, TDP1 inh inactive, VDR inh inactive, TDP1 cell noCPT inactive and PLK1 PBD block inactive.
CC1CC(C)CN(CCOCCSc2ccc(Cl)cc2)C1 (stereo not given) was read as KAT2A inh inactive, TDP1 cell CPT 21µM, TDP1 inh inactive, VDR inh inactive, TDP1 cell noCPT 16µM and PLK1 PBD block inactive.
